Calls of active or inactive are those of the source. How the source made its calls: active means hit-call score of the fitted dose curve at least 0.9, where 1 is the maximum; inactive means score below 0.9.
Biological target: Cellular tumor antigen p53 (Homo sapiens) (UniProt P04637)
Assay: ATG_p53_CIS: Attagene CIS-FACTORIAL HepG2 Assay for human p53 Transcription Factor (AID 2282994)
Settings: HepG2 p53 cis-element reporter, Attagene mRNA; actives raise or lower the signal
Method: ATG_CIS is a cell-based, multiplexed-readout assay that uses HepG2, a human liver cell line, with measurements taken at 24 hours after chemical dosing in a 24-well plate.ATG_p53_CIS is one of 52 assay component(s) measured or calculated from the ATG_CIS assay. It is designed to make measurements of mRNA induction, a form of inducible reporter, as detected with fluorescence intensity signals by Reverse transcription polymerase chain reaction (RT-PCR) and Capillary electrophoresis technology.Data from the assay component ATG_p53_CIS was analyzed into 1 assay endpoint. This assay endpoint, ATG_p53_CIS, was analyzed with bidirectional fitting relative to DMSO as the negative control and baseline of activity. Using a type of inducible reporter, measures of mRNA for gain or loss-of-signal activity can be used to understand the reporter gene at the transcription factor-level as they relate to the gene TP53. Furthermore, this assay endpoint can be referred to as a primary readout, because this assay has produced multiple assay endpoints where this one serves a reporter gene function. To generalize the intended target to other relatable targets, this assay endpoint is annotated to the dna binding intended target family, where the subfamily is tumor suppressor.
Human liver HepG2 cells are transiently transfected with multiple reporter transcription units (MRTUs) in 6-well plates using FuGene 6 reagent (Roche; 3 ml FuGene/1 mg DNA). The MRTU constructs are regulated by a cis-regulating element (promoter). […] A major difference between the CIS and TRANS system is that in CIS activities of endogenous TFs are measured, whereas the TRANS assay evaluates changes in activities of exogenous, chimeric NR-Gal4 proteins. […] At the end of 24 hour incubation, total RNA was isolated using TriZol reagent (Invitrogen). The isolated RNA is then reverse-transcribed using oligo(dT) primer and Mo-MLV reverse transcriptase (Invitrogen) with DNAse I (Ambion) treatment for 30 min. The one-tenth of the produced cDNA was amplified by PCR using Taq DNA polymerase (Invitrogen) and two reporter sequence-specific primers. The PCR products were fluorescently labeled by primer extension with 6-arboxyfluorescein (6-FAM) 5'-labeled reporter sequence-specific primer (2 min at 95 C, 20 s at 68 C and 10 min at 72 C) and these products were digested with 5U of HpaI (New England Biolabs) for 2h at 37 C. The fragments were purified using Qiaquick PCR columns (Qiagen), analyzed on an ABI 3130xL genetic analyzer (Applied Biosystems) with peak positions identified by using a set of X-rhodamine (ROX)-labeled MapMarker1000 molecular weight standards (BioVentures). The raw capillary electrophoresis data was processed using Attagraph software (Attagene).

Sequence of Cellular tumor antigen p53 (Homo sapiens) (P04637 whole entry, looked up): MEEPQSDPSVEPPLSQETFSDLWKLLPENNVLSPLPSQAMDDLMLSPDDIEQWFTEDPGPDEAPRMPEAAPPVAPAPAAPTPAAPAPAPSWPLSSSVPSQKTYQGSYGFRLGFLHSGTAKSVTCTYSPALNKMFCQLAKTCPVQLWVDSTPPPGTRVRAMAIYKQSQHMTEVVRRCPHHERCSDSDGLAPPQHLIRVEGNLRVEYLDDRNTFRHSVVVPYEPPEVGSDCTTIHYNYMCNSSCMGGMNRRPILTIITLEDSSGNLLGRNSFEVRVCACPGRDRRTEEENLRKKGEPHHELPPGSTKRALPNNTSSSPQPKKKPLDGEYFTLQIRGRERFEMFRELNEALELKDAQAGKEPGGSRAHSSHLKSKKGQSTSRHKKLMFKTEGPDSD

Structure (SMILES) | outcome | AC50
CC(C)C1=CC2=CC[C@@H]3[C@](C)(CCC[C@@]3(C)C(=O)O)[C@H]2CC1 | inactive | –
CN1C(=O)N(C)C(O)C1O (stereo not given) | inactive | –
O=C1CC2CC1C1CCCC21 (stereo not given) | inactive | –
C=CC(=O)OCCOC1C2CCC1C1CC=CC12 (stereo not given) | inactive | –
CCCOC(=O)CCCCC(=O)OCCC | inactive | –
CCC(C)OC(=O)c1ccc(O)cc1 (stereo not given) | inactive | –
CC=CC(F)(F)C(F)(F)C(F)(F)F | inactive | –
OCCNCc1ccccc1 | inactive | –
Cc1cccc(OCCOc2cccc(C)c2)c1 | inactive | –
COC(=O)/C=C/C(C)=C\C=C\C(C)=C\C=C\C=C(C)\C=C\C=C(C)\C=C\C(=O)O | inactive | –
CCCC(=O)OCc1ccccc1 | inactive | –
CCOC(=O)Cc1cccc2ccccc12 | inactive | –
CCC(CC)C(=O)O | inactive | –
CCCCCCCC/C=C\CCCCCCCC(=O)O | inactive | –
O=C1CCCCCN1SSN1CCCCCC1=O | inactive | –
CC1=CC[C@H](C(C)C)C=C1 | inactive | –
CC(C)(Oc1ccc(C2CC2(Cl)Cl)cc1)C(=O)O (stereo not given) | inactive | –
CC1(C)O[C@@H]2C[C@H]3[C@@H]4C[C@H](F)C5=CC(=O)CC[C@]5(C)[C@H]4[C@@H](O)C[C@]3(C)[C@]2(C(=O)CO)O1 | inactive | –
O=[N+]([O-])C1(Br)COCOC1 | – | 53.8 µM (active)
[Cl][Nd]([Cl])[Cl] | inactive | –

Structure (SMILES) | outcome | AC50
NC(=O)C1CO1 (stereo not given) | inactive | –
Nc1cccc(C(F)(F)F)c1 | inactive | –
CCC(=O)Oc1ccc(/C(CC)=C(\CC)c2ccc(OC(=O)CC)cc2)cc1 | – | 27.9 µM (active)
COC(=O)c1cc(Cl)ccc1[N+](=O)[O-] | inactive | –
CCCC(C)CCC(C)=O (stereo not given) | inactive | –
CCCCC/C=C\C/C=C\CCCCCCCC(=O)OC | – | 180 µM (active)
O=C1C=CC(=O)O1 | inactive | –
C=CC(C)(C)C | inactive | –
C[C@]12C=CC(=O)C=C1CC[C@@H]1[C@@H]2[C@@H](O)C[C@@]2(C)[C@H]1CC[C@]2(O)C(=O)CO | inactive | –
COC(=O)C1=C(C)NC(C)=C(C(=O)OCC(C)C)C1c1ccccc1[N+](=O)[O-] (stereo not given) | inactive | –
CCCCCCCCO[C@@H]1O[C@H](CO)[C@@H](O)[C@H](O)[C@H]1O | inactive | –
Nc1ccc(N)c(Cl)c1 | – | 33.4 µM (active)
NC(CO)(CO)CO | inactive | –
C(=CC=Nc1ccccc1)C=CNc1ccccc1 | inactive | –
CC1(C)S[C@@H]2[C@H](NC(=O)COc3ccccc3)C(=O)N2[C@H]1C(=O)O | inactive | –
CC(C)CC(O)Cc1ccccc1 (stereo not given) | inactive | –
C[C@]12CCC(=O)C=C1CC[C@@H]1[C@@H]2C(=O)C[C@@]2(C)[C@H]1CC[C@]2(O)C(=O)CO | inactive | –
O=c1n(CCO)c(=O)n(CCO)c(=O)n1CCO | inactive | –
C[Si](C)O[Si](C)(C)O[Si](C)(C)O[Si](C)C | inactive | –
CCCCCCCCCCOC(C)=O | inactive | –

— PubChem BioAssay (EPA / NIEHS)
